Measured values: PubChem BioAssay (NCI)
The panel holds about 79,000 compounds, 15% with a hit somewhere; the sample as a whole holds those more often. Unmarked numbers belong to inactive results. Active and inactive are the calls of the source. No stated cut-off is given here; in the data, active means growth inhibition above about 70%; inactive means the rest.

Key:
[1] = NCI Yeast Anticancer Drug Screen. Data for the rad50 strain (AID 155);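 further: 0% = growth of vehicle-only cultures of the same strain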; settings: S. cerevisiae rad50 strain growth inhibition, active compounds read high
Procedure, shortened: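 Growth of the mutant yeast was measured after compound exposure and referenced to vehicle-treated cultures.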

[2] = NCI Yeast Anticancer Drug Screen. Data for the mec2-1 strain (AID 157); settings: S. cerevisiae mec2-1 strain, active compounds read high
Procedure, shortened: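 Mutant yeast (mec2-1) grown with compound; growth inhibition relative to vehicle control reported.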

[3] = NCI Yeast Anticancer Drug Screen. Data for the sgs1 mgt1 strain (AID 161);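 further: 0% = growth of cultures given vehicle only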; settings: S. cerevisiae sgs1 mgt1 strain, active compounds read high
Procedure, shortened: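 Yeast cells carrying a defined DNA-repair defect were exposed to test compounds. Growth inhibition was measured relative to vehicle-treated controls.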

[4] = NCI Yeast Anticancer Drug Screen. Data for the cln2 rad14 strain (AID 165);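 further: 0% = growth equal to vehicle treated cultures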; settings: S. cerevisiae cln2 rad14 strain, active compounds read high
Procedure, shortened: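 Readout is yeast growth inhibition versus vehicle-treated controls, using a strain with cln2 and rad14 alterations exposed to compound.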

[5] = NCI Yeast Anticancer Drug Screen. Data for the bub3 strain (AID 167); settings: S. cerevisiae bub3 mutant strain, active compounds read high
Procedure, shortened: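 Whole-cell yeast assay. The mutant strain was incubated with compounds, and growth inhibition was determined by comparison with vehicle-treated cells.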

[6] = NCI Yeast Anticancer Drug Screen. Data for the mlh1 rad18 strain (AID 175); settings: S. cerevisiae mlh1 rad18 strain growth inhibition, active compounds read high
Procedure, shortened: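 Genetically defined yeast (DNA repair-deficient) exposed to compounds; growth inhibition determined relative to vehicle.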

[7] = at 5.0 µM (retest, dose inferred, filed as 0.5)
[8] = at 50.0 µM (retest, dose inferred, filed as 5.0)

With `Oc1c(Cl)c(Cl)cc(Cl)c1Cc1c(Cl)cc(Cl)c(Cl)c1[O][Pb]([c]1ccccc1)([c]1ccccc1)[c]1ccccc1` the growth inhibition [1, 7] was 99% (active), the growth inhibition [1, 8] was 87% (active) and the growth inhibition ([1]; at 50.0 µM) was 99.5% (active). For the same compound, the growth inhibition [2, 7] was 99% (active), the growth inhibition [2, 8] was 90% (active) and the growth inhibition ([2]; at 50.0 µM) was 99.5% (active). For the same compound, the growth inhibition [3, 7] was 99% (active), the growth inhibition [3, 8] was 89% (active) and the growth inhibition ([3]; at 50.0 µM) was 99.7% (active). The growth inhibition [4, 7] was 99% (active), the growth inhibition [4, 8] was 87% (active) and the growth inhibition ([4]; at 50.0 µM) was 99% (active). For the same compound, the growth inhibition [5, 7] was 99% (active), the growth inhibition [5, 8] was 89% (active) and the growth inhibition ([5]; at 50.0 µM) was 99.3% (active). The growth inhibition [6, 7] was 99% (active), the growth inhibition [6, 8] was 87% (active) and the growth inhibition ([6]; at 50.0 µM) was 99.5% (active).

For `CCC[CH2][Sn]1([CH2]CCC)[O]CC(CN2CCOCC2)[O]1` (stereo not drawn), the growth inhibition [1, 7] was 27%, the growth inhibition [1, 8] was 34% and the growth inhibition ([1]; at 50.0 µM) was 87.7% (active). The growth inhibition [2, 7] was 17%, the growth inhibition [2, 8] was 35% and the growth inhibition ([2]; at 50.0 µM) was 91% (active). For the same compound, the growth inhibition [3, 7] was 34%, the growth inhibition [3, 8] was 41% and the growth inhibition ([3]; at 50.0 µM) was 91% (active). For the same compound, the growth inhibition [4, 7] was 26%, the growth inhibition [4, 8] was 31% and the growth inhibition ([4]; at 50.0 µM) was 88.8% (active). The growth inhibition [5, 7] was 22%, the growth inhibition [5, 8] was 27% and the growth inhibition ([5]; at 50.0 µM) was 90.3% (active). The growth inhibition [6, 7] was 45%, the growth inhibition [6, 8] was 44% and the growth inhibition ([6]; at 50.0 µM) was 88.8% (active).

For `Cc1cc(C)c(C[N+](C)(C)C)c(C)c1C`, the growth inhibition [1, 7] was 82% (active), the growth inhibition [1, 8] was 98% (active) and the growth inhibition ([1]; at 50.0 µM) was 98.5% (active). For the same compound, the growth inhibition [2, 7] was 57%, the growth inhibition [2, 8] was 99% (active) and the growth inhibition ([2]; at 50.0 µM) was 99.7% (active). For the same compound, the growth inhibition [3, 7] was 86% (active), the growth inhibition [3, 8] was 98% (active) and the growth inhibition ([3]; at 50.0 µM) was 99.7% (active). For the same compound, the growth inhibition [4, 7] was 75% (active), the growth inhibition [4, 8] was 98% (active) and the growth inhibition ([4]; at 50.0 µM) was 98.7% (active). For the same compound, the growth inhibition [5, 7] was 78% (active), the growth inhibition [5, 8] was 98% (active) and the growth inhibition ([5]; at 50.0 µM) was 99.4% (active).

In the case of `O=C(NCC1(O)N=C(c2ccc(F)cc2)c2ccsc2-n2cccc21)c1ccc(Cl)cc1Cl` (stereo not drawn), the growth inhibition [1, 7] is reported as 6%, the growth inhibition [1, 8] is reported as 63% and the growth inhibition ([1]; at 50.0 µM) is reported as 96.7% (active). The growth inhibition [2, 7] was -2%, the growth inhibition [2, 8] was 44% and the growth inhibition ([2]; at 50.0 µM) was 95.5% (active). The growth inhibition [3, 7] was -8%, the growth inhibition [3, 8] was 63% and the growth inhibition ([3]; at 50.0 µM) was 97.2% (active). The growth inhibition [4, 7] was 2%, the growth inhibition [4, 8] was 79% (active) and the growth inhibition ([4]; at 50.0 µM) was 93.8% (active). The growth inhibition [5, 7] was 9%, the growth inhibition [5, 8] was 66% and the growth inhibition ([5]; at 50.0 µM) was 94.5% (active). For the same compound, the growth inhibition [6, 7] was 6%, the growth inhibition [6, 8] was 77% (active) and the growth inhibition ([6]; at 50.0 µM) was 94.9% (active).

In the case of `O=c1oc2ccccc2c(O)c1C(C/C(CCN1CCCC1)=N/O)c1ccccc1` (stereo not drawn), the growth inhibition [1, 7] is reported as 28%, the growth inhibition [1, 8] is reported as 28% and the growth inhibition ([1]; at 50.0 µM) is reported as 79.8% (active). The growth inhibition [2, 7] was 22%, the growth inhibition [2, 8] was 22% and the growth inhibition ([2]; at 50.0 µM) was 81.7% (active). For the same compound, the growth inhibition [3, 7] was 16%, the growth inhibition [3, 8] was 16% and the growth inhibition ([3]; at 50.0 µM) was 76.8% (active). It also gave a growth inhibition [4, 7] of -3%, a growth inhibition [4, 8] of -3% and a growth inhibition ([4]; at 50.0 µM) of 64.2%. For the same compound, the growth inhibition [5, 7] was 9%, the growth inhibition [5, 8] was 9% and the growth inhibition ([5]; at 50.0 µM) was 72.4% (active). The growth inhibition [6, 7] was 10%, the growth inhibition [6, 8] was 10% and the growth inhibition ([6]; at 50.0 µM) was 79.2% (active).

With `CC(C)NC1CC2CCCCC2CC1c1ccccc1` (stereo not drawn) the growth inhibition [1, 7] was 1%, the growth inhibition [1, 8] was 51% and the growth inhibition ([1]; at 50.0 µM) was 79.8% (active). The growth inhibition [2, 7] was 4%, the growth inhibition [2, 8] was 25% and the growth inhibition ([2]; at 50.0 µM) was 83.3% (active). The growth inhibition [3, 7] was 10%, the growth inhibition [3, 8] was 68% and the growth inhibition ([3]; at 50.0 µM) was 90.9% (active). The growth inhibition [4, 7] was 3%, the growth inhibition [4, 8] was 57% and the growth inhibition ([4]; at 50.0 µM) was 82.3% (active). For the same compound, the growth inhibition [5, 7] was 17%, the growth inhibition [5, 8] was 53% and the growth inhibition ([5]; at 50.0 µM) was 82.4% (active). The growth inhibition [6, 7] was 20%, the growth inhibition [6, 8] was 74% (active) and the growth inhibition ([6]; at 50.0 µM) was 88.8% (active).

For `Cc1ccc(S(=O)(=O)N=S(=O)(CCCl)CCCl)cc1`, the growth inhibition [1, 7] was 16%, the growth inhibition [1, 8] was 98% (active) and the growth inhibition ([1]; at 50.0 µM) was 94% (active). The growth inhibition [2, 7] was 17%, the growth inhibition [2, 8] was 97% (active) and the growth inhibition ([2]; at 50.0 µM) was 88.5% (active). The growth inhibition [3, 7] was 25%, the growth inhibition [3, 8] was 99% (active) and the growth inhibition ([3]; at 50.0 µM) was 97.5% (active). The growth inhibition [4, 7] was 18%, the growth inhibition [4, 8] was 94% (active) and the growth inhibition ([4]; at 50.0 µM) was 62.9%. The growth inhibition [5, 7] was 9%, the growth inhibition [5, 8] was 89% (active) and the growth inhibition ([5]; at 50.0 µM) was 47.4%.

For `CCC[CH2][Sn]1([CH2]CCC)[O]c2ccccc2[O]1`, the growth inhibition [1, 7] was 9%, the growth inhibition [1, 8] was 95% (active) and the growth inhibition ([1]; at 50.0 µM) was 89% (active). For the same compound, the growth inhibition [2, 7] was 23%, the growth inhibition [2, 8] was 94% (active) and the growth inhibition ([2]; at 50.0 µM) was 90.8% (active). The growth inhibition [3, 7] was 13%, the growth inhibition [3, 8] was 94% (active) and the growth inhibition ([3]; at 50.0 µM) was 90.5% (active). The growth inhibition [4, 7] was 0%, the growth inhibition [4, 8] was 92% (active) and the growth inhibition ([4]; at 50.0 µM) was 83.8% (active). For the same compound, the growth inhibition [5, 7] was 35%, the growth inhibition [5, 8] was 95% (active) and the growth inhibition ([5]; at 50.0 µM) was 89.4% (active). The growth inhibition [6, 7] was 11%, the growth inhibition [6, 8] was 96% (active) and the growth inhibition ([6]; at 50.0 µM) was 89.1% (active).

`OC1C2[C@@H](O)CCCN2C[C@@H](O)[C@H]1O` (stereo partly drawn) showed a growth inhibition [1, 7] of 15%, a growth inhibition [1, 8] of 21% and a growth inhibition ([1]; at 50.0 µM) of -45.2%. The growth inhibition [2, 7] was 11%, the growth inhibition [2, 8] was 13% and the growth inhibition ([2]; at 50.0 µM) was -59%. It also gave a growth inhibition [3, 7] of 5%, a growth inhibition [3, 8] of 14% and a growth inhibition ([3]; at 50.0 µM) of -34.5%. The growth inhibition [4, 7] was 5%, the growth inhibition [4, 8] was 20% and the growth inhibition ([4]; at 50.0 µM) was 8.4%. It also gave a growth inhibition [5, 7] of 6%, a growth inhibition [5, 8] of 8% and a growth inhibition ([5]; at 50.0 µM) of 4.95%. The growth inhibition [6, 7] was 14%, the growth inhibition [6, 8] was 58% and the growth inhibition ([6]; at 50.0 µM) was -15.3%.

With `[Cl][Hg][c]1ccc2ccccc2c1` the growth inhibition [1, 7] was 99% (active), the growth inhibition [1, 8] was 98% (active) and the growth inhibition ([1]; at 50.0 µM) was 85.8% (active). The growth inhibition [2, 7] was 100% (active), the growth inhibition [2, 8] was 97% (active) and the growth inhibition ([2]; at 50.0 µM) was 89.5% (active). For the same compound, the growth inhibition [3, 7] was 100% (active), the growth inhibition [3, 8] was 98% (active) and the growth inhibition ([3]; at 50.0 µM) was 90.9% (active). For the same compound, the growth inhibition [4, 7] was 100% (active), the growth inhibition [4, 8] was 97% (active) and the growth inhibition ([4]; at 50.0 µM) was 89.3% (active). For the same compound, the growth inhibition [5, 7] was 99% (active), the growth inhibition [5, 8] was 97% (active) and the growth inhibition ([5]; at 50.0 µM) was 88.1% (active). The growth inhibition [6, 7] was 100% (active) and the growth inhibition [6, 8] was 97% (active).
